An excerpt weighted towards active compounds, which were near 15% of everything screened.
12-LOX inh: ALOX12 (human) lipoxygenase inhibition; Potency, µM (series often up to 108 µM), for inactives: top-dose activity change, negative = inhibition, usual class: inhibitors; purified 12hLO, xylenol orange hydroperoxide absorbance; 1.1% of 580,000 active; AID 1671190; P18054
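Purified human 12hLO at 150 nM in 25 mM Hepes, 0.01% Triton X-100, pH 7.0, preincubated 15 min at room temperature with compound. Reaction started with 40 uM arachidonic acid, 30 min at room temperature. Hydroperoxide measured by Fe-xylenol orange, 573/405 nm absorbance ratio.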
ELG1 repair inh: blocks ELG1-dependent DNA repair in HEK293T cells. Potency, µM (highest dose often 46.1 µM), without a hit: top-dose activity change, negative = inhibition, most hits filed as inhibitors. AID 504467. HEK293T ELG1-luciferase reporter, luminescence, 16 h; DNA damage induced by 5-fluorouridine. 2.3% of 330,000 active; further: nearly all actives have a fitted effect of over 55% in size
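HEK293T cells expressing luciferase-tagged ELG1 (2,000/well) received 5-Fluorouridine plus compound or DMSO for 16 hr at 37 °C. Luciferase was read by ONE-Glo luminescence after 30 min at room temperature.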
DT40 TDP1 no CPT: qHTS for Inhibitors of human tyrosyl-DNA phosphodiesterase 1 (TDP1): qHTS in cells in absence of CPT | 15% of 420,000 active | DT40 Tdp1-/- hTDP1 cells, no CPT, ATP luminescence, 48 h | AID 686978, 2013 | Potency, µM (series often up to 46.2 µM), for inactives: at the top dose activity change, negative = growth inhibition, actives largely listed as inhibitors; further: nearly all actives have a fitted effect of over 55% in size
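Readout: luminescence from CellTiter-Glo after 30 min in the dark at RT. Cells: DT40 Tdp1-/- with stable hTDP1, 400/well. Exposure: compounds alone, ≥48 hr, 37 °C.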
VP16 counter: inhibits Gal4-VP16 luciferase reporter, ROR gamma counter-screen; 3.5% of 310,000 active; Drosophila S2 Gal4-VP16 UAS-luciferase, luminescence, 20 h; Potency, µM (doses to about 53.6 µM), without a hit: at the highest dose activity, negative = inhibition, usual class: inhibitors; AID 2546;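 further: Gal4-VP16 expression switched on by copper sulfate through the metallothionein promoter; nearly all actives have a fitted effect of over 50% in size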
DT40 TDP1 CPT: DT40-hTDP1 cell growth loss with CPT. Potency, µM (series often up to 46.2 µM), for the others: at the top dose activity change, negative = growth inhibition, actives largely listed as inhibitors. chicken DT40 Tdp1-/-;hTDP1 cells + 20 nM CPT, ATP luminescence, 48 h. AID 686979. 12% of 420,000 active; further: nearly all actives have a fitted effect of over 55% in size
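Cell growth measured by CellTiter-Glo luminescence after a minimum 48 h, 37 C compound exposure with 20 nM CPT in Tdp1-knockout DT40 cells stably expressing hTDP1, seeded 400/well; qHTS titration format.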
RORg inh: ROR gamma (mouse) transcription inhibition | AID 2551 | Drosophila S2 Gal4-RORgamma UAS-luciferase reporter, 20 h | P51450 | Potency, µM (doses to about 53.6 µM), for the others: at the highest dose activity change, negative = inhibition, hits mostly inhibitors | 5.4% of 310,000 active; further: nearly all actives have a fitted effect of over 60% in size
Target sequence (P51450 whole entry, looked up, the tested form may be a part): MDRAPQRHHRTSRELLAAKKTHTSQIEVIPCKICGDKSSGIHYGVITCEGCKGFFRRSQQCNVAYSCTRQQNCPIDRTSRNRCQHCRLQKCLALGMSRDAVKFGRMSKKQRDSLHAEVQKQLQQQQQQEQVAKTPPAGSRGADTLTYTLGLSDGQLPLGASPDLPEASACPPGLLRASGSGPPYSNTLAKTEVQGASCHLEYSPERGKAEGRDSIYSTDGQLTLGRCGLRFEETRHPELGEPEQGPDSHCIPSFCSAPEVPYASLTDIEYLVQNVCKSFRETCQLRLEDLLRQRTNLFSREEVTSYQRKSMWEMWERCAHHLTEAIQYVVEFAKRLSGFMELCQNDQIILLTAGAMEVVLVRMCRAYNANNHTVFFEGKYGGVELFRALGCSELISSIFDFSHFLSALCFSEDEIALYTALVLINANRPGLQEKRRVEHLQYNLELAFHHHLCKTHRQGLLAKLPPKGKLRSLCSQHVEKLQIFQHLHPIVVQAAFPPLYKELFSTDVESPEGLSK
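Stably transfected Drosophila Schneider cells are the test system, with ROR gamma fused to Gal4 and luciferase under UAS control; luminescence is read after 20 hr of 700 uM copper sulfate induction at ambient temperature.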
An asterisk follows results filed as active; ? = inconclusive; nt = not tested or not shown; [ ] = dose if it differs, or a comment. The call rests on the fitted dose curve; in most records, active means well fitted curve in the direction sought with a large enough effect; inconclusive means small, poorly fitted or top-dose-only effect, or another doubt; inactive means no such curve, though single readings can be large; an effect the other way counts as inactive or inconclusive. On the % scale 0 is the no-effect control and ±100 the full control effect; potency means the concentration at half of the fitted maximal effect.

SMILES | 12-LOX inh | ELG1 repair inh | DT40 TDP1 no CPT | VP16 counter | DT40 TDP1 CPT | RORg inh
COc1ccc2c(c1)O[C@H](c1ccc3c(c1)OCO3)[C@@H](O)C2=O | nt | ? | ? | -12% | 21µM* | 8%
Cc1cc2c(c(C)nn2-c2ccccc2)c(=O)o1 | -13% | ? | -15% | -1% | -3% | -9%
COc1ccc(CN(C)C(=O)C2CC(=O)N(c3ccc4c(c3)OCCO4)C2)c(OC)c1 (configuration not stated) | 7% | ? | 16µM* | nt | 21µM* | nt
CCOc1ccc2nc(NCCNC(=S)NCCCN(C)C)c(C#N)cc2c1 | -20% | -2% | 26µM* | 3% | ? | -21%
CCOC(=O)C1CCN(CC(=O)N2CCCc3c2c(=O)oc2ccc(OCc4ccccc4)cc32)CC1 | -19% | nt | -22% | nt | -22% | nt
O=C(CSc1nnc(-c2ccco2)n1Cc1ccccc1)NCc1ccccc1 | 8% | 21µM* | ? | -15% | -30% | ?
COc1cc(/C=N/NC(=O)/C(=C/c2ccccc2)CCO)ccc1O | 26% | 8% | -17% | 1% | 0% | 13%
Cc1ccc(S(=O)(=O)N2CCN(c3ccc(C(F)(F)F)cc3[N+](=O)[O-])CC2)cc1 | -24% | 0% | ? | -19% | ? | ?
Oc1ccccc1C1=Nc2nc3ccccc3n2C(c2ccccc2)C1 (configuration not stated) | ? | ? | 18µM* | nt | 21µM* | 19%[0.365 µM]
CCNC(=S)N(CCc1cccc(C)c1)Cc1cc2cc(OC)c(OC)cc2[nH]c1=O | ? | 8.2µM* | ? | -9% | ? | 23%
Cc1ccc([C@H]2C[C@@H](O)[C@@H](O)[C@@H]2NCC(C)(C)O)cc1 | -2%[176 µM] | nt | nt | nt | nt | nt
Cn1c(=O)c2c(ncn2Cc2ccc(Cl)cc2Cl)n(C)c1=O | -8% | nt | nt | nt | nt | nt
COc1ccc(-c2n[nH]c(=S)n2Cc2ccccc2)cc1 | -11% | -5% | ? | 7.1µM* | -12% | 7.9µM*
Cc1ccc2c(c1)cc(CN(Cc1ccc3c(c1)OCO3)S(=O)(=O)c1ccccc1)c1nnnn12 | 22% | ? | 21µM* | -10% | ? | -17%
CCn1nc(C(=O)N(C)CCOc2ccccc2C)c2ccccc2c1=O | 2% | nt | nt | nt | nt | nt
Cc1ccc(-c2nc(Cn3cnc(C#N)n3)co2)cc1 | -6% | nt | nt | nt | nt | nt
C[C@@H]1CN(Cc2ccc3c(c2)CN(C(=O)c2ccc(Oc4ccccc4)o2)CCO3)C[C@H](C)O1 | 13% | nt | 12µM* | nt | -14%[9.04 µM] | nt
O=C(Nc1ccc(F)cc1F)NC1CCN(S(=O)(=O)c2ccc(F)cc2)CC1 | -5% | 4% | ? | -2% | -21% | 35%
Cc1ccc(-c2nc(-c3cc4cccc(OCc5ccc(F)cc5)c4oc3=O)no2)cc1 | -10% | nt | 18µM* | nt | ? | nt
Cc1ccc(S(=O)(=O)NCC2CCC(C(=O)NCC(=O)N(C)Cc3ccccc3)CC2)cc1 (configuration not stated) | -9% | nt | nt | nt | nt | nt
O=C(NCC1CC1)c1ccc2nc(-c3ccoc3)c(-c3ccoc3)nc2c1 | nt | nt | 11µM* | nt | ? | nt
O=C([C@H]1C[C@H](Oc2ccccc2)CN1C(=O)COc1ccc(F)cc1)N1CCOCC1 | 20% | nt | nt | nt | nt | nt
Cc1ccc(S(=O)(=O)c2cn(Cc3cccc(F)c3)c3cc(N4CCCC4)c(F)cc3c2=O)cc1 | -6% | nt | 5.2µM* | nt | 4.6µM* | nt
CC(NC(=O)c1ccnc(N(C)C)c1)c1ccc2c(c1)CCC(=O)N2 (configuration not stated) | 1% | nt | nt | nt | nt | nt
O=C(NCCN1CCN(c2cccc(Cl)c2)CC1)c1cccn2c(=O)c3ccccc3nc12 | 17% | nt | 1% | nt | -2% | nt
SMILES | 12-LOX inh | ELG1 repair inh | DT40 TDP1 no CPT | VP16 counter | DT40 TDP1 CPT | RORg inh
O=C(CSc1nccn1Cc1ccc2c(c1)OCO2)Nc1nc2ccccc2s1 | -3% | nt | nt | nt | nt | nt
Cc1ccc(C)c(CN2C(=O)c3ccccc3Sc3ccc(C(=O)NCc4cccs4)cc32)c1 | -34% | nt | ? | nt | -30% | nt
COc1ccc(NC(=O)C2CCN(c3nc4ccccc4nc3C(F)(F)F)CC2)cc1 | -15% | nt | -19% | nt | -22% | nt
CC1CCN(CCn2c(=S)[nH]c3ccccc3c2=O)CC1 | 0% | 8% | 1% | -15% | 36% | ?
CC(C)CC(=O)NC(=S)N(Cc1ccccc1)Cc1ccccc1 | ? | -5% | ? | 6.3µM* | ? | 3.2µM*
COc1ccc(CCNC2CC(=O)N(CCc3ccccc3)C2=O)cc1OC (configuration not stated) | 0% | -10% | -17% | 3% | 0% | 27%
Cc1ccoc1C(=O)N1CCCCC1C(=O)O (configuration not stated) | -6% | 9% | 18µM* | 6% | ? | -17%
CCc1nn2c(N3CCOCC3)cc(C)nc2c1-c1ccc(F)cc1 | 2% | 0% | ? | -12% | ? | -41%
CCCCCn1nc(C(=O)Nc2cccc(OC)c2)c2ccccc2c1=O | 5% | nt | nt | nt | nt | nt
CCN(C(=O)CCN1C(=O)/C(=C/c2ccccc2)SC1=S)C1CCS(=O)(=O)C1 (configuration not stated) | 5% | -15% | ? | ? | 18µM* | ?
Cc1ccc(S(=O)(=O)N(CC(=O)NCCSCc2ccco2)c2ccc(F)cc2)cc1 | nt | 2% | nt | -19% | nt | 0%
COc1cccc(C(=O)Nc2cc(S(=O)(=O)N3CCCCC3)ccc2OC)c1 | -1% | ? | ? | 0% | ? | -3%
O=C(Nc1ccc2c(c1)OCCO2)C(c1ccnc2ccccc12)N1CCC(Cc2ccccc2)CC1 (configuration not stated) | 1% | nt | 18µM* | nt | ? | nt
Cc1ccc(CNC(=O)CSc2nc3n[nH]c(C)c3c(=N)n2-c2ccccc2Cl)cc1 | -16% | nt | 23µM* | nt | 18µM* | nt

Assay outcomes as filed in PubChem.
